In PubChem BioAssay (Tox21):
Values joined by “and” are separate entries in the source; they are usually repeats but may differ in a detail not shown here. Equal values may be shown once. Results filed as inconclusive are left out. The source holds several records for some structures; these can differ, active in one and inactive in another. Active and inactive are the calls of the source. Unless noted, calls come from the whole dose curve; as a rule, active = well fitted curve in the direction sought with a large enough effect in the repeat runs; inconclusive = weak or mixed curves; inactive = no such curve, though single readings can be large; an effect the other way counts as inactive or inconclusive.

Key:
[1] = qHTS assay to identify small molecule antagonists of the retinoid acid receptor (RAR) signaling pathway - cell viability counter screen (AID 1159551); note: nearly all actives have a fitted effect of over 35% in size; note: potency is the fitted concentration of half-maximal effect
Outline: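 Cytotoxicity counter screen: ATP content quantified by CellTiter-Glo luminescence in C3RL4 cells treated 6 hr at 37 C with compound and retinol (1 uM final). Cells plated at 1,000/well and cultured overnight before dosing.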

[2] = qHTS assay to identify small molecule agonists of the retinoic acid receptor (RAR) signaling pathway (AID 1159553)
Outline: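 Luminescence was measured 30 min after luciferase reagent addition at room temperature. Before that, C3RL4 reporter cells (1,000 per well, plated overnight) were treated with compound for 6 hr at 37 C and 5% CO2.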

[3] = qHTS assay to identify small molecule antagonists of the estrogen related receptor (ERR) signaling pathway from Tox21 library - cell viability counter screen (AID 1224834); note: nearly all actives have a fitted effect of over 30% in size; note: potency is the fitted concentration of half-maximal effect
Outline: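 CellTiter-Fluor fluorescence, read after 30 min at 37 C, measures viability of ERR cells. Cells plated at 2,000/well and incubated 6 h before pin-tool compound addition, then exposed 17.5 hours at 37 C.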

[4] = target: Luciferin 4-monooxygenase (Photinus pyralis) (UniProt P08659); assay: qHTS assay to identify small molecule inhibitors of firefly luciferase (AID 1224835); note: series mostly up to about 120 µM; nearly all actives have a fitted effect of over 25% in size
Luciferin 4-monooxygenase (Photinus pyralis), sequence (P08659 whole entry, looked up): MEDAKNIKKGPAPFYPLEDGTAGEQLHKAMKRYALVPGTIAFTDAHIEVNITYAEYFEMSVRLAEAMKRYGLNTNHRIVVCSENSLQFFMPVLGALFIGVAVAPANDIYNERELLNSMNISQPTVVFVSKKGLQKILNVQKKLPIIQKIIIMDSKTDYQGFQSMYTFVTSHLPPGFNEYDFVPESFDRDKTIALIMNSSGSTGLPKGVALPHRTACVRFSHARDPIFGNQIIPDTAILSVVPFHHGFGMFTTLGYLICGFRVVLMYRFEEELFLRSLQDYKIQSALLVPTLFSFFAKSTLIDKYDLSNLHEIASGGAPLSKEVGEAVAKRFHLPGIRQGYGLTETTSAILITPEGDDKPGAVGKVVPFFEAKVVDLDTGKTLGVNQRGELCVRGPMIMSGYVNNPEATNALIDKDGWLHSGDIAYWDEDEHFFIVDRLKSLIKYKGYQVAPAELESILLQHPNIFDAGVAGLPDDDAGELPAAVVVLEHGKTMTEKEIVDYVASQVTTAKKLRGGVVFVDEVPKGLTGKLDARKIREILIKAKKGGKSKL
Outline: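 Inhibition of purified Photinus luciferase is measured by luminescence. Substrate levels (D-luciferin, ATP) sit at their KM values. Each compound is tested in a concentration series.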

[5] = target: Nuclear receptor subfamily 1 group I member 3 (Homo sapiens) (UniProt Q14994); assay: qHTS assay to identify small molecule antagonists of the constitutive androstane receptor (CAR) signaling pathway (AID 1224838);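 note: HepG2 cells stably expressing hCAR with CYP2B6 luciferase reporter stimulated by CITCO; nearly all actives have a fitted effect of over 40% in size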; note: potency is the fitted concentration of half-maximal effect
Nuclear receptor subfamily 1 group I member 3 (Homo sapiens), sequence (Q14994 whole entry, looked up): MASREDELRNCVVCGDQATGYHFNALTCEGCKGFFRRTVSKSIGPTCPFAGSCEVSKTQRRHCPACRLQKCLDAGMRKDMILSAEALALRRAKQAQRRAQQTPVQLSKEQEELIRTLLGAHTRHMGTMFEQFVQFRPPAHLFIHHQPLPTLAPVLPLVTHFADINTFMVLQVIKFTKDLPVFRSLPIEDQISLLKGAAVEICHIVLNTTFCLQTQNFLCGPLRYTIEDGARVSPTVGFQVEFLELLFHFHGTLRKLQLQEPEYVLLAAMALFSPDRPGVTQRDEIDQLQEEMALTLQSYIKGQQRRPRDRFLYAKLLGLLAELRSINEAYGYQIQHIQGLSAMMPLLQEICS
Outline: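 Antagonism measured as luciferase signal (ONE-Glo, 30 min, room temperature) in CAR-stimulated cells: HepG2-CYP2B6-hCAR double-stable line exposed 24 hr at 37 C to compound in a 15-point series plus 50 nM CITCO.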

[6] = qHTS assay to identify small molecule antagonists of the estrogen related receptor signaling pathway with the pleiotropic PPARgamma coactivator (PGC) from Tox21 10K library - cell viability counter screen (AID 1224840; active = well fitted cell-killing curve with a large enough effect in the repeat runs, not every such curve was filed as active; note: nearly all actives have a fitted effect of over 40% in size; note: potency is the fitted concentration of half-maximal effect)
Outline: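 Counter-screen for cytotoxicity: after 17.5 h compound exposure at 37 C, CellTiter-Fluor reagent added to PGC/ERR cells for 30 min and fluorescence read. Cells were seeded at 2,000 per well 6 h before dosing.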

[7] = qHTS assay to identify small molecule antagonists of the estrogen related receptor signaling pathway with the pleiotropic PPARgamma coactivator (PGC) from Tox21 10K library (AID 1224841; call rule not given here; note: actives are mostly falling curves and most rising ones were filed inactive; nearly all actives have a fitted effect of over 50% in size; note: potency is the fitted concentration of half-maximal effect)
Outline: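 Luminescence (One-Glo, 30 min at room temperature) after 18 h compound treatment at 37 C of PGC/ERR reporter cells plated at 2,000 cells/well and settled 6 h beforehand.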

[8] = qHTS assay to identify small molecule agonists of the hypoxia (HIF-1) signaling pathway - cell viability counter screen (AID 1224844; calls by dose curve; note: nearly all actives have a fitted effect of over 50% in size; note: potency is the fitted concentration of half-maximal effect)
Outline: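 Cytotoxicity measured by CellTiter-Glo ATP luminescence in the wells also read for beta-lactamase signal. Cells were HRE-bla ME-180 (2,000/well, 0.5% dialyzed FBS), exposed to compounds for 17 h at 37C.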

[9] = qHTS assay to identify small molecule antagonists of the estrogen related receptor (ERR) signaling pathway - cell viability counter screen (AID 1224818);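 note: series mostly up to about 46 µM; viability measured after 17.5 h of compound exposure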
Outline: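 Cytotoxicity counter screen: fluorescence from CellTiter-Fluor, added after 17.5 h compound exposure at 37 C and read 30 min later. ERR cell line seeded at 2,000 cells/well, preincubated 6 h before dosing.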

[10] = qHTS assay to identify small molecule agonists of the estrogen related receptor (ERR) signaling pathway (AID 1224820)
Outline: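 Luminescence readout (One-Glo, 30 min RT) from NTP-supplied ERR cell line exposed to compounds for 18 h at 37 C. Cells seeded 2,000 per well and pre-incubated 6 h before pin-tool compound transfer.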

[11] = system: estrogen-related receptor alpha (ERRalpha) with PGC-1alpha coactivator, human; assay: qHTS assay to identify small molecule antagonists of the estrogen related receptor signaling pathway with the pleiotropic PPARgamma coactivator (PGC) (AID 1224821; calls by dose curve;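 note: series mostly up to about 46 µM; lower luminescence signal means antagonism of PGC/ERR signalling; nearly all actives have a fitted effect of over 50% in size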)
Outline: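 PGC/ERR reporter cells; 6 h pre-incubation 37 C/5% CO2; pin-tool compound in DMSO, 18 h 37 C; One-Glo added, 30 min RT; luminescence read. qHTS antagonist mode.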

[12] = qHTS assay to identify small molecule antagonists of the estrogen related receptor signaling pathway with the pleiotropic PPARgamma coactivator (PGC) cell viability counter screen (AID 1224822; note: series mostly up to about 46 µM)
Outline: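 Viability counter-screen read by fluorescence intensity after 30 min with CellTiter-Fluor at 37 C; PGC/ERR reporter cells were exposed to compounds for 17.5 h at 37 C following a 6 h preincubation.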

[13] = qHTS assay to identify small molecule agonists of the estrogen related receptor signaling pathway with the pleiotropic PPARgamma coactivator (PGC) (AID 1224823)
Outline: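 Luminescence readout (One-Glo, 30 min RT) from PGC/ERR cell line treated 18 h at 37 C with pin-tool-delivered DMSO compound solutions; cells plated 6 h before dosing. Quantitative HTS format.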

[14] = qHTS assay to identify small molecule agonists of the constitutive androstane receptor (CAR) signaling pathway - cell viability counter screen (AID 1224836); note: nearly all actives have a fitted effect of over 45% in size; note: potency is the fitted concentration of half-maximal effect
Outline: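 Using CellTiter-Fluor, viability of HepG2 cells harbouring hCAR and CYP2B6-2.2kb was measured following 23 h incubation with a 15-concentration compound series plus PK11195 (0.75 uM final).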

[15] = qHTS assay to identify small molecule antagonists of the constitutive androstane receptor (CAR) signaling pathway - cell viability counter screen (AID 1224837); note: nearly all actives have a fitted effect of over 45% in size; note: potency is the fitted concentration of half-maximal effect
Outline: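 Cytotoxicity counter-screen: CellTiter-Fluor fluorescence after 23 h compound exposure (15-point qHTS) in double-stable HepG2-CYP2B6-hCAR cells, with 50 nM CITCO added.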

[16] = qHTS assay to identify small molecule agonists of the estrogen related receptor signaling pathway with the pleiotropic PPARgamma coactivator (PGC) from Tox21 10K library (AID 1224842); note: nearly all actives have a fitted effect of over 15% in size
Outline: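 Luminescence from One-Glo (30 min, room temperature) measured after PGC/ERR cells had 18 h at 37 C with pinned compound (23 nL in DMSO). Cells had been seeded at 2,000 per well and pre-incubated 6 h.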

[17] = target: Nuclear receptor subfamily 1 group I member 3 (Homo sapiens) (UniProt Q14994); assay: qHTS assay to identify small molecule agonists of the constitutive androstane receptor (CAR) signaling pathway (AID 1224839); note: nearly all actives have a fitted effect of over 15% in size; note: potency is the fitted concentration of half-maximal effect
Outline: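 Double-stable HepG2 cells (hCAR, CYP2B6-2.2kb) seeded 4 h before compound addition. Exposure 24 h with 0.75 uM PK11195 final. Luciferase detected by ONE-Glo.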

[18] = target: Thyrotropin receptor (Homo sapiens) (UniProt P16473); assay: qHTS assay to identify small molecule agonists of the thyroid stimulating hormone receptor (TSHR) signaling pathway (AID 1224843; calls by dose curve; note: nearly all actives have a fitted effect of over 45% in size; note: potency is the fitted concentration of half-maximal effect)
Thyrotropin receptor (Homo sapiens), sequence (P16473 whole entry, looked up): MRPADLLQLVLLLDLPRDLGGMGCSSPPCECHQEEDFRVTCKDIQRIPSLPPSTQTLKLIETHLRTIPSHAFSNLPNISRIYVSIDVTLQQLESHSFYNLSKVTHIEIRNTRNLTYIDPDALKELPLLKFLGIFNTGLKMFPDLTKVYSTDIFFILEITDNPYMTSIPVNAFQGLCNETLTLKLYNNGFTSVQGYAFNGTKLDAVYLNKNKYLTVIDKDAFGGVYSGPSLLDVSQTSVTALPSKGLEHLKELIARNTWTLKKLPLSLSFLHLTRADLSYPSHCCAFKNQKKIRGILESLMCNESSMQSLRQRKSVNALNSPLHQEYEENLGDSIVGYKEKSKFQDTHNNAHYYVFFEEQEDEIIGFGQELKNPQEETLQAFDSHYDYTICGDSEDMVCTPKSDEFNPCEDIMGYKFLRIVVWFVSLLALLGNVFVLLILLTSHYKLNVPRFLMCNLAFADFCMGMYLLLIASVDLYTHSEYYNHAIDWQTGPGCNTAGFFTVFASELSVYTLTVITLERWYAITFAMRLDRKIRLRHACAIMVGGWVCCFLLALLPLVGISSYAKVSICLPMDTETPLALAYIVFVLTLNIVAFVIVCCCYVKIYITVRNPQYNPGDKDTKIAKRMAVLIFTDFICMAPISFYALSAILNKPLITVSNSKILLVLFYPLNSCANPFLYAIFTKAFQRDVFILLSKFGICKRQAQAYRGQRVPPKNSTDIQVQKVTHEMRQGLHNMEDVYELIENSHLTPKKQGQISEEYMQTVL
Outline: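 A cell-based cAMP HTRF format was run in TSHR-transfected HEK293 cells, 800 per well. Treatment: 30 min, room temperature. Detection: 1 h with labelled cAMP and anti-cAMP cryptate. Concentration-response over 15 points, three replicates.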

[19] = qHTS assay to identify small molecule antagonists of the retinoic acid receptor (RAR) signaling pathway (AID 1159552; note: nearly all actives have a fitted effect of over 50% in size; note: potency is the fitted concentration of half-maximal effect)
Outline: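 C3RL4 RARE-luc cells, overnight plating; retinol 1 uM final added right after compound; 6 hr 37 C; luciferase read at 30 min RT.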

[20] = qHTS assay to identify small molecule antagonists of the estrogen related receptor (ERR) signaling pathway (AID 1224819)
Outline: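 LOPAC library screened for antagonism as reduced One-Glo luminescence in ERR reporter cells (2,000/well). Compounds were added after 6 h pre-incubation and left 18 h at 37C; reading followed a 30 min room-temperature reagent step.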

Measured: Potency

CC(C)(c1cc(Br)c(OCCO)c(Br)c1)c1cc(Br)c(OCCO)c(Br)c1
active: [3] 42.3 µM | [6] 42.3 µM | [7] 16.8 µM | [8] 42.7 µM
inactive: [1] | [2] | [4] | [5]

O=C(NO)c1ccccc1
active: [7] 18.4 µM
not listed: [3] | [4] | [5] | [8] | [17] | [18] | [19] | [20]
inactive: all other assays above

C=C(C)C(=O)OCCC[Si](Cl)(Cl)Cl
inactive: [1] | [2] | [3] | [4] | [14] | [15] | [5] | [17] | [6] | [18] | [8]

CN(C)CCCN1c2ccccc2Sc2ccc(C(F)(F)F)cc21
inactive: [1] | [4] | [17] | [18] | [8]
active: [19] 29.8 µM | [3] 29.8 µM

S=P(N1CC1)(N1CC1)N1CC1
active: [7] 5.74 µM
not listed: [5] | [8] | [16] | [19]
inactive: all other assays above

CCN(CC)CCNc1ccc(CO)c2sc3ccccc3c(=O)c12
inactive: [1] | [2] | [4]
active: [3] 13.3 µM | [14] 7.5 µM | [15] 7.5 µM | [5] 2.66 µM | [7] 8.41 µM | [8] 26.8 µM

CCCCCCCCCC(=O)N(C)C
inactive: [1] | [19] | [3] | [15] | [5] | [6] | [7] | [16] | [18] | [8]

COc1ccccc1OCCNCC(O)COc1cccc2[nH]c3ccccc3c12 (stereo not given)
active: [3] 23.7 µM | [7] 13.3 µM
inactive: [1] | [2] | [10] | [11] | [13] | [4] | [5] | [17] | [16]

C[Si](C)(C)Cl
not listed: [9] | [10] | [11] | [12] | [13] | [19] | [20]
inactive: all other assays above

CO[C@H]1C=CO[C@@]2(C)Oc3c(C)c(O)c4c(O)c(cc(O)c4c3C2=O)NC(=O)/C(C)=C\C=C/[C@H](C)[C@H](O)[C@@H](C)[C@@H](O)[C@@H](C)[C@H](OC(C)=O)[C@@H]1C
active: [3] 61.6 µM | [15] 48.9 µM | [8] 22 µM
inactive: [1] | [2] | [4] | [5] | [7] | [16]

CC(COC(=O)c1ccccc1)OC(=O)c1ccccc1 (stereo not given)
not listed: [9] | [10] | [11] | [12] | [13] | [19] | [20]
inactive: all other assays above

CC(C)(C)CC(C)(C)c1ccccc1O
inactive: [4] | [15] | [17] | [6] | [7] | [16]
active: [1] 54.8 µM | [19] 27.4 µM | [18] 13.8 µM

CCN=c1cc2oc3cc(NCC)c(C)cc3c(-c3ccccc3C(=O)OCC)c-2cc1C
active: [1] 60.9 µM and 48.6 µM | [19] 24.2 µM and 24.3 µM | [3] 272 nM and 243 nM | [8] 38.9 µM
inactive: [4] | [17] | [6] | [16]

CCCCCCCCCCCCCCCC
inactive: [1] | [2] | [3] | [4] | [14] | [15] | [6] | [7] | [16] | [18] | [8]

CC(CN(C)C)CN1c2ccccc2CCc2ccccc21 (stereo not given)
inactive: [1] | [9] | [12] | [4] | [14] | [15] | [6]

Nc1cc(Cl)c([N+](=O)[O-])cc1O
inactive: [1] | [2] | [5] | [7] | [16] | [18]
active: [3] 54 µM

CCOCOCC
inactive: [1] | [3] | [4] | [14] | [15] | [5] | [17] | [6] | [7] | [18] | [8]

CC1CCCNC1 (stereo not given)
inactive: [1] | [3] | [4] | [14] | [15] | [17] | [6] | [18]

C=C(c1ccc(C(=O)O)cc1)c1cc2c(cc1C)C(C)(C)CCC2(C)C
inactive: [4] | [14] | [15] | [16]
61.1 µM (active) and inactive: [6]
38.6 µM (active) and inactive: [17]
active: [1] 61.1 µM | [3] 54.5 µM | [7] 21.7 µM | [8] 15.5 µM and 16.9 µM
